Experimental data as given in PubChem BioAssay (NCATS).
Results filed as inconclusive are left out. A call without a number means that no potency is given here. Calls of active or inactive are those of the source. Calls follow the shape of the dose curve; as a rule, active = well fitted curve in the direction sought with a large enough effect; inconclusive = small, poorly fitted or top-dose-only effect, or another doubt; inactive = no such curve, though single readings can be large; an effect the other way counts as inactive or inconclusive.

Columns and labels:
[1] = biological target: Glutathione peroxidase 1 (Homo sapiens) (UniProt P07203); experiment: Primary qHTS Assay for Inhibitors of Recombinant Selenoprotein Glutathione Peroxidase 1 (GPX1) (AID 1845191); also: nearly all actives have a fitted effect of over 65% in size
Procedure, shortened: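 GR-coupled readout: NADPH consumption tracked by fluorescence, ex 340/em 450 nm, at t=0 and after 15 min at RT. Final mix 10 nM GPX1, 1 mM GSH, 0.5 mM CHP, 0.5 mM NADPH, 100 nM GR, 0.01% BSA, following 30 min enzyme–compound preincubation.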

[2] = biological target: Phospholipid hydroperoxide glutathione peroxidase GPX4 (Homo sapiens) (UniProt P36969); experiment: Primary qHTS Assay for Inhibitors of Recombinant Selenoprotein Glutathione Peroxidase 4 (GPX4) (AID 1845192); also: nearly all actives have a fitted effect of over 65% in size; as to activity change, negative = inhibition: series mostly up to about 50 µM
Procedure, shortened: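 Steps: GPX4 plus compound, 30 min RT; add GR/GSH/NADPH master mix; start with cumene hydroperoxide; read 340/450 nm fluorescence at 0 and 15 min. Finals were 200 nM GPX4, 1 mM GSH, 0.5 mM CHP, 0.5 mM NADPH, 100 nM GR.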

[3] = biological target: Luciferin 4-monooxygenase (Photinus pyralis) (UniProt P08659); experiment: Primary firefly luciferase (FLuc) qHTS assay for identification of artifact compounds. (AID 1845220); also: nearly all actives have a fitted effect of over 60% in size; as to activity change, negative = inhibition: series mostly up to about 54 µM
Procedure, shortened: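 D-luciferin and ATP (10 uM each, final) in Tris acetate buffer pH 7.6 were incubated with compounds for 15 min at room temperature. The reaction was started with 10 nM Photinus pyralis luciferase and luminescence read after 5 min. Percent inhibition was fitted to a 4-parameter Hill equation.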

[4] = Primary fluorescence-based thiol-reactive (MSTI) qHTS assay for identification of artifact compounds. (AID 1845221); also: nearly all actives have a fitted effect of over 65% in size; also: potency is read from the fitted curve at half-maximal effect;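 as to activity change, negative = thiol reactive: series mostly up to about 54 µM; thiol-reactive compounds lower the probe fluorescence signal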
Procedure, shortened: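 Reactivity toward the thiol probe MSTI (4 uM) is scored by fluorescence at Ex/Em 525/598 nm after 1 h at room temperature. Acetyl-MSTI and MSTI define the activity scale.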

[5] = test system: Nanoluciferase (engineered Oplophorus gracilirostris luciferase); experiment: Primary Nanoluciferase (NLuc) qHTS assay for identification of artifact compounds. (AID 1845222); also: series mostly up to about 54 µM
Procedure, shortened: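 Diluted conditioned medium from NLuc-expressing S16 cells treated with compounds for 15 min at room temperature, then Nano-Glo substrate added; luminescence read after 5 min. Percent inhibition versus no-enzyme and DMSO controls fitted to 4-parameter Hill equation.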

[6] = Primary redox qHTS assay for identification of artifact compounds. (AID 1845223)
Procedure, shortened: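 Redox-cycling detection via DTT (250 uM final) oxidation coupled to Amplex Red (25 uM)/HRP (250 mU/mL) in HBSS. 15 min preincubation plus 30 min after DTT, room temperature. Ex/Em 525/598 nm; 4-parameter Hill fit against DMSO and 10 uM DA3003.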

Phospholipid hydroperoxide glutathione peroxidase GPX4 (Homo sapiens), sequence (P36969 whole entry, looked up): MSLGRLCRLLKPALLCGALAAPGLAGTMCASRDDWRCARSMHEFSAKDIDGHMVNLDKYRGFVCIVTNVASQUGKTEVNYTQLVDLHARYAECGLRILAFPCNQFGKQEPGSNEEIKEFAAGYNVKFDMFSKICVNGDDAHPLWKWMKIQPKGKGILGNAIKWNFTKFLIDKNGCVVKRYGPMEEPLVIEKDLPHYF
Glutathione peroxidase 1 (Homo sapiens), sequence (P07203 whole entry, looked up): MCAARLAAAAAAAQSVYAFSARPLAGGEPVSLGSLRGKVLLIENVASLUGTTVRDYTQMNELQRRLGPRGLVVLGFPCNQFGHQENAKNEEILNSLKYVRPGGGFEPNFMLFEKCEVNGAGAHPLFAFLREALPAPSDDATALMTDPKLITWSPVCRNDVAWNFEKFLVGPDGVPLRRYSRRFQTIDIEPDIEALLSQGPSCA

SMILES | Potency [1] | Potency [2] | Potency [3] | Potency [4] | Potency [5] | Potency [6] | outcome [3] | activity change, negative = thiol reactive [4] | activity, negative = inhibition [5] | redox activity (% of DA3003) [6] | activity change, negative = inhibition [3]
C=C1CCc2occ(C)c2[C@H]2[C@H]1[C@@]13O[C@@]1(C[C@@H](C)[C@H]3OC(C)=O)[C@H]1O[C@@]21C | inactive | inactive | inactive | inactive | inactive | inactive |  |  |  |  | 
O=C1NC(=O)/C(=C/c2cccc(C(F)(F)F)c2)S1 | inactive | inactive | inactive | 1.06 µM (active) | inactive | inactive |  |  |  |  | 
CC(=O)O[C@@H]1CC2C(C)(C)C(=O)C=C[C@]2(C)C2CC[C@]3(C)C(=CC(=O)[C@@H]3c3ccoc3)[C@@]21C (stereo not given in full) | inactive | inactive | inactive | inactive | inactive | inactive |  |  |  |  | 
C/C=C(/C)C(=O)O[C@H]1C[C@]2(C)O[C@@H]2[C@@H](OC(C)=O)[C@@]2(C)CC[C@@](O)(C(C)C)[C@H]12 | inactive | inactive | inactive | inactive | inactive | inactive |  |  |  |  | 
CC(=O)OC12CC(C)C(OC(=O)c3ccccc3)C1/C=C(/C)C(OC(=O)c1ccccc1)CC(=O)C(C)(C)/C=C/C(C)C2=O (stereo not given) | inactive | inactive | inactive | inactive | inactive | inactive |  |  |  |  | 
COC(=O)C1=CO[C@@H](O[C@@H]2O[C@H](CO)[C@@H](O)[C@H](O)[C@H]2O)[C@H]2[C@@H]1C=C[C@]21C=C([C@H](C)OC(=O)/C=C/c2ccc(O[C@@H]3O[C@H](CO)[C@@H](O)[C@H](O)[C@H]3O)cc2)C(=O)O1 | inactive | inactive | inactive | inactive | inactive | inactive |  |  |  |  | 
C[C@@H]1O[C@@H](O[C@@H]2[C@@H](O)[C@H](O[C@H]3[C@H](O[C@H]4CC[C@@]5(C)C(CC[C@]6(C)C5CC=C5[C@@H]7CC(C)(C)CC[C@]7(C(=O)O[C@@H]7O[C@H](CO)[C@@H](O)[C@H](O)[C@H]7O)CC[C@]56C)C4(C)C)O[C@H](C(=O)O)[C@@H](O)[C@@H]3O)OC[C@H]2O)[C@H](O)[C@H](O)[C@H]1O (stereo not given in full) | inactive | inactive |  |  |  |  | inactive [at 11.6 µM] | 351% [at 11.5 µM] (inactive) | 2.29% [at 11.6 µM] (inactive) | -4.9% [at 11.5 µM] (inactive) | 
C/C=C(\C)C(=O)OC[C@H]1O[C@@H](O[C@H]2[C@@H](O[C@H]3O[C@H](COC(=O)/C(C)=C/C)[C@@H](O)[C@H](O)[C@H]3O[C@@H]3O[C@H](COC(=O)/C(C)=C/C)[C@@H](O)[C@H](OC(=O)/C(C)=C/C)[C@H]3O)O[C@H](COC(=O)/C(C)=C/C)[C@@H](O)[C@@H]2O)[C@H](O)[C@@H](O)[C@@H]1O | inactive | inactive |  |  |  |  |  | 8.85% [at 11.5 µM] (inactive) | 0.483% [at 11.6 µM] (inactive) | -2.39% [at 11.5 µM] (inactive) | 3.11% [at 11.6 µM] (inactive)
COc1cc(C2Oc3c(OC)cc(CCCO)cc3C2CO)ccc1O (stereo not given) | inactive | inactive | inactive | 13.1 µM (active) | inactive | inactive |  |  |  |  | 
COc1cc(C(C)=O)ccc1O[C@@H]1O[C@H](CO)[C@@H](O)[C@H](O)[C@H]1O | inactive | inactive | inactive | inactive | inactive | inactive |  |  |  |  | 
CC(O)C(=O)/C=C/C=C/C(=O)OC1C=C2COC(=O)C2(O)C2(C)CCCC(C)(C)C12 (stereo not given) | inactive | inactive | inactive | inactive | inactive | inactive |  |  |  |  | 
C=C(C(=O)O)C1CC(O)C2(C)CCCC(C)(O)C2C1 (stereo not given) | inactive | inactive | inactive | 11.9 µM (active) | inactive | inactive |  |  |  |  | 
CC(=O)N[C@H](Cc1c[nH]c2ccccc12)C(=O)OCc1cc(C(F)(F)F)cc(C(F)(F)F)c1 | inactive | inactive | inactive | inactive | inactive | inactive |  |  |  |  | 
Cc1ccc(-n2nc(C(C)(C)C)cc2NC(=O)Nc2cc(COc3cccnc3)[nH]n2)cc1 | inactive | inactive | inactive | inactive | inactive | inactive |  |  |  |  | 
CC(C)(C)NS(=O)(=O)c1ccc(-c2ccc3[nH]nc(N)c3c2)cc1 | inactive | inactive | inactive | 7.52 µM (active) | inactive | inactive |  |  |  |  | 
COc1cc(C(C)=O)ccc1O[C@@H]1O[C@H](CO[C@@H]2OC[C@@H](O)[C@H](O)[C@H]2O)[C@@H](O)[C@H](O)[C@H]1O | inactive | inactive | inactive | inactive | inactive | inactive |  |  |  |  | 
CCC/C=C1\OC(=O)C2=C1CCC(O)C2O (stereo not given) | inactive | inactive | inactive | inactive | inactive | inactive |  |  |  |  | 
CC1(C)CC[C@]2(C(=O)O[C@@H]3O[C@H](CO)[C@@H](O)[C@H](O)[C@H]3O)CC[C@]3(C)C(=CCC4[C@@]5(C)C[C@H](O)[C@H](O[C@@H]6OC[C@@H](O)[C@H](O)[C@H]6O)[C@@](C)(CO)C5CC[C@]43C)C2C1 (stereo not given in full) | inactive | inactive |  |  |  |  | inactive [at 11.6 µM] | 298% [at 11.5 µM] (inactive) | 3.66% [at 11.6 µM] (inactive) | 17.7% [at 11.5 µM] (inactive) | 
NC(=O)[C@H](Cc1ccccc1)NC(=O)[C@H](CCCN=C(N)N)NC(=O)C12CC3CC(CC(C3)C1)C2 | inactive | inactive |  |  |  |  |  | 37.2% [at 11.5 µM] (inactive) | 3.23% [at 11.6 µM] (inactive) | -2.26% [at 11.5 µM] (inactive) | 0.126% [at 11.6 µM] (inactive)
C[C@]1(C2CCCC2)Cc2cc(OCC(=O)O)c(Cl)c(Cl)c2C1=O | inactive | inactive | inactive | inactive | inactive | inactive |  |  |  |  | 
